HCMV inh: blocks human cytomegalovirus replication | HFF cells, HCMV-luciferase reporter, 72 h; hits give low values | 410,000 compounds, 4.5% hits | activity change, negative = inhibition, % at 57.5 µM | AID 1259415; in the data active = activity change below about -60%; inconclusive = no clear call, values can overlap the other calls; inactive = above about -39%
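Luciferase read-out from HCMV-luciferase-infected HFFs (MOI 1 PFU/cell) 72 h post infection at 37C; compounds added after 16 h cell attachment; activity normalized between buffer-only basal and Salinomycin (10uM) inhibitor controls.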
Marburg entry inh: Marburg virus entry inhibition; Marburg virus pseudotyped entry inhibition, cell reporter; Potency, µM (top dose mostly 37.8 µM), hits mostly inhibitors; 300,000 compounds, 1.8% hits; AID 540276; calls by dose curve; tested in HEK293 cells
Vaccinia mCherry: vaccinia inhibition (mCherry reporter). Vaccinia virus mCherry reporter infection, fluorescence. Potency, µM (highest dose often 36.5 µM), usual class: inhibitors. 310,000 compounds, 0.63% hits; calls by dose curve; tested in A549 cells; note: nearly all actives have a fitted effect of over 35% in size
FMDV inh: blocks foot and mouth disease virus; FMDV antiviral cell-based qHTS; Potency, µM (top dose mostly 57.9 µM), usual class: inhibitors; 410,000 compounds, 1.2% hits; calls by dose curve; tested in HEK293T cells; note: read-out not given here; nearly all actives have a fitted effect of over 45% in size
Lassa entry inh: inhibitors of Lassa virus binding or cell entry; Lassa virus pseudotype entry inhibition, cell reporter; Potency, µM (top dose mostly 37.9 µM), actives largely listed as inhibitors; 300,000 compounds, 1.2% hits; AID 540256; calls by dose curve; tested in HEK293 cells; note: nearly all actives have a fitted effect of over 50% in size
VACV Venus inh: inhibitors of vaccinia virus (Venus reporter); 330,000 compounds, 0.46% hits; Potency, µM (highest dose often 36.5 µM), most hits filed as inhibitors; Vaccinia virus Venus reporter expression, fluorescence; calls by dose curve; tested in A549 cells; note: nearly all actives have a fitted effect of over 30% in size
Of the large screens only hits and unclear results are named; the others gave an inactive call. Shown are actives, neighbours in structure and some others; about 6.5% of the full set was active somewhere.

COc1cc(N(C)C)c(OC)cc1/C=C1\Cc2ccccc2C1=O	none (no result: HCMV inh, Marburg entry inh, FMDV inh, Lassa entry inh)
Cc1cccc(Oc2ccccc2NC(=O)CSCC(=O)Nc2cc(C)on2)c1	HCMV inh inconclusive, Marburg entry inh 3.5µM, FMDV inh inconclusive, Lassa entry inh inconclusive
O=C(Nc1nc(-c2ccccc2)cs1)c1ccc2c(=O)n3c(nc2c1)CCCCC3	HCMV inh -90, FMDV inh 16µM (no result: Vaccinia mCherry, Lassa entry inh, VACV Venus inh)
COCC(=O)N1CCCCN2[C@H](C1)[C@H](c1ccc(C#Cc3ccccc3)cc1)[C@@H]2CO	none (no result: Marburg entry inh, Vaccinia mCherry, FMDV inh, Lassa entry inh, VACV Venus inh)
O=C1c2ccccc2C(O)(C2N=CC=N2)N1CCc1ccccc1 (stereo not given)	none (no result: HCMV inh, Vaccinia mCherry, FMDV inh, Lassa entry inh, VACV Venus inh)
NS(=O)(=O)c1ccc(NC(=S)Nc2ccc(S(=O)(=O)N3CCCC3)cc2)cc1	none
CNC(=O)c1cncc(C=Cc2c(C)cccc2C)c1	none (no result: HCMV inh, Marburg entry inh, Vaccinia mCherry, FMDV inh, VACV Venus inh)
COCc1cc([C@@H]2C[C@H]3CN(c4ccccc4)C(=O)[C@]34CCCN24)ccc1OC	HCMV inh -94.0 (no result: Marburg entry inh, Lassa entry inh)
CCS(=O)(=O)Nc1c(C(=O)OC)[nH]c2ccccc12	none (no result: Vaccinia mCherry, VACV Venus inh)
Cc1ccc2nc(NC(=O)c3ccccc3F)sc2c1	Marburg entry inh inconclusive, Lassa entry inh inconclusive
COc1ccc(-c2nc(-c3ccc(NC(=O)c4ccc(Br)o4)cc3)no2)cc1OC	Marburg entry inh inconclusive, VACV Venus inh 32µM (no result: Vaccinia mCherry)
O=C(Nc1cccc(C(F)(F)F)c1)c1cc2nc(-c3ccc4c(c3)OCO4)cc(C(F)(F)F)n2n1	none
CCOc1ccc(N(CC(=O)NC2CC3CCC2C3)S(=O)(=O)c2ccccc2)cc1 (stereo not given)	Marburg entry inh inconclusive, Lassa entry inh 10µM
C=C(C)C(=O)C=CC=Cc1ccccc1	Lassa entry inh inconclusive (no result: HCMV inh, Vaccinia mCherry, FMDV inh, VACV Venus inh)
O=C(Nc1ccc(Cl)cc1F)c1oc(=O)c2ccccc2c1-c1ccccc1	HCMV inh inconclusive, FMDV inh inconclusive
O=C(N/N=C/c1cccs1)c1ccc(NC(=O)c2ccccc2Cl)cc1	HCMV inh -65, Marburg entry inh inconclusive
CCNc1nc(C#N)nc(NCC)n1	none (no result: HCMV inh, Marburg entry inh, FMDV inh, Lassa entry inh)
CN(C)c1ccc(C(=O)Nc2sc(Nc3ccccc3)nc2C(N)=O)cc1	none (no result: Marburg entry inh)
Oc1ccc(C[C@H]2CNC(=S)N2CC2CCCN2C[C@H](Cc2ccccc2)N2C[C@H](Cc3ccc(O)cc3)N(CC3CCCCC3)C2=S)cc1 (stereo not given in full)	HCMV inh -85 (no result: Marburg entry inh, Lassa entry inh)
O=C(c1ccc2ncsc2c1)N1CCN(c2nc3ccccc3s2)CC1	HCMV inh -73.8, Vaccinia mCherry inconclusive, FMDV inh inconclusive, Lassa entry inh inconclusive
c1ccc(Nc2nc(N3CCNCC3)nc(N3CCOCC3)n2)cc1	Marburg entry inh 11µM, Lassa entry inh 8.9µM
COc1ccc([C@@H]2[C@@H](C(=O)N3CCOCC3)CC(=O)N2C(=O)c2ccccc2)cc1	none (no result: Marburg entry inh, Vaccinia mCherry, FMDV inh, Lassa entry inh, VACV Venus inh)
Nc1ccccc1C(=O)NC(=O)Nc1ccc(Oc2ncc(Br)cn2)c(Cl)c1	HCMV inh -87, Lassa entry inh inconclusive, VACV Venus inh inconclusive
CN1CCc2cccc3c2[C@H]1Cc1ccc(O)c(O)c1-3	HCMV inh -66.3, FMDV inh inconclusive, Lassa entry inh inconclusive
CN(C)CCCN(C(=O)c1ccc(S(=O)(=O)N2CCc3ccccc32)cc1)c1nc2ccc(F)cc2s1	Marburg entry inh inconclusive, Lassa entry inh inconclusive
CS(=O)(=O)Nc1ccc(C(=O)Nc2ccc(S(=O)(=O)N3CCCCC3)cc2)cc1	HCMV inh -76.5
O=C(Nc1ccc(Oc2ccc3ccccc3c2)cc1)c1ccco1	HCMV inh -68.5, Marburg entry inh inconclusive
O=C(NCC(c1ccc(F)cc1)N1CCOCC1)c1ccc([N+](=O)[O-])o1 (stereo not given)	HCMV inh -87.1, Marburg entry inh inconclusive
COc1ccc2nc(N3CCN(C(=O)C4COc5ccccc5O4)CC3)sc2c1 (stereo not given)	Marburg entry inh inconclusive
Cc1cc(NC(=O)COn2nnc3ccc(S(C)(=O)=O)cc32)ccc1Br	HCMV inh inconclusive (no result: Marburg entry inh, Vaccinia mCherry, Lassa entry inh, VACV Venus inh)
COc1cc2c(C(=O)N3CCN(c4ccc(F)cc4)CC3)cn(CC(C)C)c(=O)c2cc1OC	none
COc1ccc(C(=O)Nc2sc3c(c2C#N)CCN(C(C)=O)C3)cc1	Marburg entry inh inconclusive, Lassa entry inh inconclusive
O=C1[C@H]2[C@H]3[C@H](O)[C@H](O)C/C(=N\OCc4ccccc4)[C@H]3CC[C@H]2C(=O)N1Cc1ccc2c(c1)OCO2	none (no result: HCMV inh, Vaccinia mCherry, FMDV inh, Lassa entry inh, VACV Venus inh)
COc1ccc(-c2cc(C(=O)NC3CCCC3)c3ccccc3n2)cc1OC	none
CC(C)(C)c1ccc(-n2ncc3c2CCCC3NC(=O)CCCn2cncn2)cc1 (stereo not given)	HCMV inh inconclusive, Lassa entry inh inconclusive
CCc1nccc2c1nc(-c1nonc1N)n2CC	Lassa entry inh 25µM (no result: HCMV inh, Marburg entry inh, Vaccinia mCherry, FMDV inh, VACV Venus inh)
O=C(COc1ccccc1C(=O)Nc1ccccc1)Nc1ccccc1Br	none (no result: HCMV inh, Marburg entry inh, FMDV inh, Lassa entry inh)
CCCCN(CCCC)CCNC(=O)c1cc(=O)[nH]c2ccc(S(=O)(=O)N3CCCCCC3)cc12	HCMV inh inconclusive (no result: Marburg entry inh)
COC(=O)C(NC(=O)OCc1ccccc1)(c1ccc(Br)cc1)C(Nc1ccccc1)c1ccccc1 (stereo not given)	none (no result: Marburg entry inh, Vaccinia mCherry, FMDV inh, Lassa entry inh, VACV Venus inh)
Cc1cc(N2CCCC2=O)cc(C)c1S(=O)(=O)NCCOc1ccccc1	HCMV inh -77 (no result: FMDV inh)
COc1ccccc1-c1noc2nc(OCc3ccc(F)cc3)ccc12	none (no result: Marburg entry inh, Vaccinia mCherry, FMDV inh, Lassa entry inh, VACV Venus inh)
CC[C@]1(c2cccc(C)c2)C(=O)N(C(=O)OC)N1C(=O)OC	Vaccinia mCherry 11.2µM, FMDV inh inconclusive, VACV Venus inh inconclusive (no result: Marburg entry inh, Lassa entry inh)
CC(=O)C1=C(c2cccc([N+](=O)[O-])c2)N(C(C)=O)n2c(C)nnc2S1	HCMV inh -93, Marburg entry inh inconclusive, FMDV inh inconclusive, Lassa entry inh inconclusive (no result: Vaccinia mCherry, VACV Venus inh)
COCCNC(=O)/C(C#N)=C/c1cccc(/C=C(\C#N)C(=O)NCCOC)c1	HCMV inh -68, Marburg entry inh inconclusive, FMDV inh 14µM, Lassa entry inh inconclusive
O=S(=O)(c1cnc2ccccc2c1)N1CCN(c2nc(-c3cccs3)nc3ccccc23)CC1	none (no result: HCMV inh, Marburg entry inh, FMDV inh, Lassa entry inh)
CCN(CC)CCCN1C(=O)C(=O)/C(=C(\O)c2ccc(Cl)cc2)[C@@H]1c1ccccn1	none (no result: HCMV inh, Vaccinia mCherry, FMDV inh, Lassa entry inh, VACV Venus inh)
O=C(NCc1ccccc1)C(c1ccc(-c2ccccc2)cc1)N1CCN(C(=O)C2CCCO2)CC1 (stereo not given)	HCMV inh inconclusive, Vaccinia mCherry 2.82µM, VACV Venus inh inconclusive (no result: Marburg entry inh, Lassa entry inh)
COc1ccccc1C1CN(CCNC(=O)[C@@H]2CSC(=O)N2)Cc2ccccc2O1 (stereo not given in full)	none (no result: HCMV inh, Marburg entry inh, Lassa entry inh)
Cc1cc(C)c2nc(C)cc(Nc3ccc(C(=O)NCCO)cc3)c2c1	HCMV inh -91, Marburg entry inh 11µM

Screening results (PubChem BioAssay)
